# The list is not random: actives were taken first. Their share in the collection is about 10%.
# G9a block – qHTS Assay for Inhibitors of Histone Lysine Methyltransferase G9a. Histone-lysine N-methyltransferase EHMT2 (Homo sapiens), Q96KQ7. G9a H3K9 monomethylation, AlphaScreen, 2 h. Potency, µM (top dose mostly 102 µM), inactives show at the top dose activity, negative = inhibition, actives largely listed as inhibitors. hit rate 8.8% among 350,000; further: potency means the concentration at half of the fitted maximal effect; on the % scale 0 is the no-effect control and ±100 the full control effect; nearly all actives have a fitted effect of over 75% in size
# Target sequence (Q96KQ7 913-1193 limits assumed): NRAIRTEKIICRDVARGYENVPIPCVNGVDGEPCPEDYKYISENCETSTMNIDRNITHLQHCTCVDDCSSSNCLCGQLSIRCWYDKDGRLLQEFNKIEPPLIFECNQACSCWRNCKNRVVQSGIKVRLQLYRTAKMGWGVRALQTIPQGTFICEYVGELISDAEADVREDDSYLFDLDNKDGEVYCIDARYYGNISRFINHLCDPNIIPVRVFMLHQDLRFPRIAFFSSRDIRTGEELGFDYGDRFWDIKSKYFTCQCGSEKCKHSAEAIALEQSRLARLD
#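 Enzyme 20 nM + cpd, 15 min RT; add b-H3K9 pep 500 nM / SAM 20 uM; 2 h RT; anti-H3K9me1 Ab 0.5 ug/mL + SA donor / anti-rabbit acceptor beads 20 ug/mL each, 10 min; AlphaScreen read.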
# CtBP-E1A inh – qHTS Assay for Inhibitors of the CtBP/E1A Interaction; CtBP / adenovirus E1A interaction (AlphaScreen); hit rate 0.49% among 340,000; activity change, % (no concentration beside the values); AID 651724, 2012; AlphaScreen GST-E1A/His-CtBP binding, 1536-well; active compounds read low; in the data active means activity change below about -65%; inconclusive means mostly about -30% to -63%; further: on the % scale 0 is the no-effect control and ±100 the full control effect
#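 AlphaScreen with 125 nM GST-E1A and 125 nM His-CtBP (5X stocks) in Tris pH 8.0, 300 mM NaCl, BSA, Tween 20, TCEP. Compounds preincubated 2 h at 37 deg C, then glutathione donor/nickel acceptor beads added for 1 h at 37 deg C in dark.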
# Six1-Eya2 blk – qHTS Assay for Inhibitors of the Six1/Eya2 Interaction | hit rate 0.56% among 360,000 | AlphaScreen GST-Six1/His-Eya2 binding, biochemical; active compounds read low | activity change, % (no concentration beside the values) | Homeobox protein SIX1 (Homo sapiens) + Protein phosphatase EYA2 (Homo sapiens), …; in the data active means activity change below about -65%; inconclusive means mostly about -30% to -63%; further: on the % scale 0 is the no-effect control and ±100 the full control effect
#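 AlphaScreen with GST-Six1 and His-Eya2 (5X mix: 250 nM and 500 nM), glutathione donor and nickel acceptor beads; buffer 50 mM Tris pH 8.0, 300 mM NaCl, 1 mM TCEP; 1 h at 37 C in the dark.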
# JMJD2A Tudor inh – qHTS Assay for Inhibitors of JMJD2A-Tudor Domain | hit rate 4.4% among 390,000 | Potency, µM (titrated, usually from 114 µM), inactives show at the highest dose activity change, negative = inhibition, hits mostly inhibitors | Lysine-specific demethylase 4A (Homo sapiens), O75164 | AlphaScreen JMJD2A-Tudor / H3K4me3 peptide binding; further: potency means the concentration at half of the fitted maximal effect; on the % scale 0 is the no-effect control and ±100 the full control effect; nearly all actives have a fitted effect of over 50% in size
# BAZ2B inh – qHTS Assay for Inhibitors of BAZ2B. Bromodomain adjacent to zinc finger domain protein 2B (Homo sapiens), Q9UIF8. AlphaScreen BAZ2B-H3K14Ac peptide displacement. Potency, µM (doses to about 114 µM), without a hit: at the top dose activity change, negative = inhibition, actives largely listed as inhibitors. hit rate 4.4% among 360,000. AID 504333, 2011; further: potency means the concentration at half of the fitted maximal effect; on the % scale 0 is the no-effect control and ±100 the full control effect; nearly all actives have a fitted effect of over 60% in size
#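 Inhibition is scored as reduced AlphaScreen emission. The BAZ2B/b-H3(5-23)K14Ac complex (50 nM each) in PBS pH 7.4, 0.01% Tween-20 meets compound (up to 110 uM) for 30 min at RT before bead addition.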
# HP1b chromo inh – HTS for Inhibitors of HP1-beta Chromodomain Interactions with Methylated Histone Tails | Chromobox protein homolog 1 (Homo sapiens), P83916 | AlphaScreen HP1-beta / biotin-H3K9me3 peptide binding | Potency, µM (titrated, usually from 114 µM), for the others: at the top dose activity change, negative = inhibition, actives largely listed as inhibitors | hit rate 0.56% among 390,000 | AID 540317, 2011; further: potency means the concentration at half of the fitted maximal effect; nearly all actives have a fitted effect of over 70% in size
# Target sequence (P83916 whole entry, looked up): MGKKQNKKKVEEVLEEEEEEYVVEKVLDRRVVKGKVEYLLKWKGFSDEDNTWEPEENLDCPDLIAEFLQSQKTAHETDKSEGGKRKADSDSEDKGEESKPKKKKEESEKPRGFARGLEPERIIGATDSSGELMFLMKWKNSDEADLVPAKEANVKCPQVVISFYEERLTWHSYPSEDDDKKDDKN
#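 HP1-beta protein (50 nM final) preincubated 30 min at room temperature with biotinylated H3(1-18)K9me3 peptide (50 nM) in PBS pH 7.4, 0.01% Tween-20, then compound added for 30 min. AlphaScreen streptavidin donor/nickel chelate acceptor beads (10 ug/mL final), 30 min dark, luminescence read.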
# * hit, by the source's call; u = inconclusive; x = not tested or not shown; [ ] = dose if it differs, or a comment. Unless noted, the call rests on the fitted dose curve; in most records, active means well fitted inhibition curve with a large enough effect; inconclusive means small, poorly fitted or top-dose-only effect; inactive means no such curve, though single readings can be large or run the other way.
SMILES,G9a block,CtBP-E1A inh,Six1-Eya2 blk,JMJD2A Tudor inh,BAZ2B inh,HP1b chromo inh
O=S(=O)(Cc1ccccc1)Oc1ccccc1,133%,14,16,50%,33%,67%
COc1ccc(C(=O)Cc2cc(OC)c(OC)cc2[N+](=O)[O-])cc1,8%[59 µM],12,1,-7%,0%,24%
O=C(C[n+]1cccc(C(=O)N/N=C/c2cccc([N+](=O)[O-])c2)c1)c1ccccc1,50µM*,-6,-9,-32%,-7%,21%
CCCc1nnc(NS(=O)(=O)c2ccc(OC)cc2)s1,45µM*,-8,0,-9%,-22%,15%
CCOC(=O)C1CCN(C(=O)CCS(=O)(=O)Cc2ccccc2)CC1,50µM*,3,-2,-9%,0%,13%
O=C(CN1CCN(c2ccc(F)cc2)CC1)NCc1ccc(F)cc1,5%,x,-2,-6%,-23%,24%
COC(=O)c1ccc(C)c(N(CCO)CCO)c1,25µM*,5,7,0%,-4%,42%
Cc1ccc(C(=O)NNC(=O)Cc2nc3nc(C)cc(C)n3n2)cc1,x,x,6,8%,1%,30%
Cc1cc(C)c(S(=O)(=O)Nc2cccc3nsnc23)c(C)c1,3.2µM*,5,-2,18%,19%,72%
C#CCOCCOCCOCCNc1nc(N2CCN(C(=O)[C@H](CCCCN)n3cc(CN)nn3)CC2)nc(N2CCN(C(=O)[C@H](CCCCN)n3cc(CN)nn3)CC2)n1,x,0,-2,79µM*,x,29%
COc1cc(/C=C/C(=O)c2ccc(NS(=O)(=O)c3ccc(C)cc3)cc2)cc(OC)c1O,40µM*,15,10,-33%,u,u
C[N+](C)(C)C/C=C1/COCO1,50µM*,3,1,u,-2%,-3%
C[C@H]1CN([C@@H](C)CO)C(=O)CCCn2cc(nn2)CO[C@@H]1CN(C)C(=O)Nc1ccccc1C(F)(F)F,x,4,3,x,x,x
CC(C)CCN1CCC(CN2C(=O)C(=O)NC[C@@H]2Cc2ccccc2)CC1,x,4,4,-14%,x,23%
COC(=O)c1ccc(NC(=O)c2c(Br)cnn2C)cc1,7.9µM*,4,-1,-9%,-15%,-4%
CC(=O)N1c2ccc(S(=O)(=O)N3CCN(c4cc(Cl)ccc4C)CC3)cc2CC1C (configuration not stated),-14%[59 µM],x,x,-10%,-1%,23%
O=C(CSc1nnc(NC(=O)c2c(F)cccc2F)s1)NC1CC1,13%,-1,11,-26%,3%,6%
N#Cc1cc2c(nc1SCc1ccccc1)CCC2,u,-2,9,-7%,1%,19%
Cc1ccc(C)c(NC(=O)N2CCC(N3CCN(Cc4ccc(F)cc4)C(=O)C3=O)CC2)c1,3%[59 µM],x,x,-17%,-8%,23%
CNC(=O)/C(C#N)=C/c1c(N2CCN(c3ccc(OC)cc3)CC2)nc2c(C)cccn2c1=O,1%[2.33 µM],-4,u,50µM*,40µM*,u
COC(=O)c1ccc(NC(=S)NNC(=O)CC(C)C)cc1,10µM*,8,3,-23%,-1%,-12%
O=C(Cn1ccn(-c2cccc(Cl)c2)c(=O)c1=O)NCCc1ccccc1,u,x,x,-8%,0%,22%
CC(C)OC(=O)c1cccnc1SCc1cc(=O)n2ccccc2n1,50µM*,5,3,-8%,-8%,54%
COc1ccccc1NC(=O)CSc1sc2c(O)cc(=O)[nH]c2c1C#N,8.9µM*,-8,-4,u,u,-17%
O=c1c2cc(F)ccc2sn1-c1ccc(F)cc1,7%[0.501 µM],0,-1,20µM*,10µM*,-4%
SMILES,G9a block,CtBP-E1A inh,Six1-Eya2 blk,JMJD2A Tudor inh,BAZ2B inh,HP1b chromo inh
Cc1ccc(S(=O)(=O)Nn2c(C)ccc2C)cc1,-10%[2.33 µM],0,-3,50µM*,u,0%
CC1=C(C)/C(=N\OS(=O)(=O)c2ccccc2)C=CC1=O,16µM*,2,-2,56µM*,40µM*,u
CCN1CCN(C(C)C(=O)Nc2c(C)n(C)n(-c3ccccc3)c2=O)CC1 (configuration not stated),11µM*,6,5,7.9µM*,50µM*,u
COc1ccccc1C1N=C(Nc2nc3ccccc3o2)NC2=C1C(=O)CC(C)(C)C2 (configuration not stated),x,x,x,-19%[57.1 µM],x,5%[57 µM]
CCOc1ccc(C2C(C(=O)Nc3ccc(C)cc3C)=C(C)Nc3c(C(=O)Nc4ccc(C)cc4)cnn32)cc1OC (configuration not stated),u,x,x,-3%,3%[57.1 µM],23%
CN(C)c1ccc(CNC(=O)CN2C(=O)CCn3nc(-c4cn(C)c5ccccc45)cc32)cc1,u,x,x,50µM*,45µM*,-9%[57 µM]
Cc1ccc(C(=O)N2NC(c3ccc(F)cc3)C3C(=O)N(c4ccc(C)c(C)c4)C(=O)C32)cc1 (configuration not stated),56µM*,0,0,-19%,-9%,43%
CCc1ccc(OC(=O)/C=C/c2ccco2)cc1,x,7,22,80%,u,-20%
CNC1(C)C2CCC(C2)C1(C)C (configuration not stated),18%[59 µM],x,x,x,x,x
COc1ccc(-n2c(SCC(=O)N3CCC(C)CC3)nc3c([nH]c4ccccc43)c2=O)cc1,4%[59 µM],x,x,-2%,6%,13%[57 µM]
O=C(CNc1ccc(Br)cc1)c1ccc(Br)s1,40µM*,-5,-11,-16%,u,-11%
O=C(Nc1nnc(-c2cccs2)s1)c1cccc(F)c1,32µM*,10,7,-9%,-20%,23%
CSc1ccc(/C=N/N2CCN(Cc3ccc(Cl)cc3)CC2)cc1,u,-15,-14,u,22µM*,-12%
CCOCCn1cnc2sc(C(=O)Nc3ccccc3C(=O)OC)c(C)c2c1=O,-1%[59 µM],x,x,-1%,7%,29%
O=C(C=C1CCN(c2ncc(C(F)(F)F)cc2Cl)CC1)NNC(=O)Nc1ccccc1,11µM*,0,-2,-12%,3%,19%
O=[N+]([O-])c1cc2c(cc1/C=N\NS(=O)(=O)c1ccccc1)OCO2,4µM*,8,-2,-11%,-5%,23%
